# Reference: PubChem BioAssay (NCI)
# Compounds without any hit were thinned out: in the full panel of roughly 83,000, 20% have a hit.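 Growth was measured after 48 h exposure to one concentration of compound in 96-well plates. Values under 10 count as active.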 Values without a mark were called inactive. Active and inactive are the calls of the source.
# Key:
# Test in all cases: NCI-60 one-dose screen, 48 h (100 = growth as untreated, 0 = no growth, -100 = all killed)
# Conditions in all cases: 10 µM unless noted
# DU-145 prostate = system: DU-145 prostate
# K-562 leukemia = system: K-562 leukemia
# MALME-3M melanoma = system: MALME-3M melanoma
# MDA-MB-231 breast = system: MDA-MB-231 breast
# RXF 393 renal = system: RXF 393 renal
# SF-268 CNS = system: SF-268 CNS
# SF-295 CNS = system: SF-295 CNS
# SF-539 CNS = system: SF-539 CNS
# UACC-257 melanoma = system: UACC-257 melanoma
# M14 melanoma = system: M14 melanoma
# HCT-15 colon = system: HCT-15 colon
# HT29 colon = system: HT29 colon
# SNB-75 CNS = system: SNB-75 CNS
# SNB-19 CNS = system: SNB-19 CNS
# U251 CNS = system: U251 CNS
# PC-3 prostate = system: PC-3 prostate
# SK-MEL-5 melanoma = system: SK-MEL-5 melanoma
# UACC-62 melanoma = system: UACC-62 melanoma
# LOX IMVI melanoma = system: LOX IMVI melanoma
# SK-MEL-28 melanoma = system: SK-MEL-28 melanoma
Structure (SMILES),growth (DU-145 prostate),growth (K-562 leukemia),growth (MALME-3M melanoma),growth (MDA-MB-231 breast) [%],growth (RXF 393 renal),growth (SF-268 CNS),growth (SF-295 CNS) [%],growth (SF-539 CNS) [%],growth (UACC-257 melanoma),growth (M14 melanoma),growth (HCT-15 colon),growth (HT29 colon),growth (SNB-75 CNS) [%],growth (SNB-19 CNS) [%],growth (U251 CNS) [%],growth (PC-3 prostate),growth (SK-MEL-5 melanoma) [%],growth (UACC-62 melanoma),growth (LOX IMVI melanoma),growth (SK-MEL-28 melanoma)
N#Cc1c(-c2cccc(Cl)c2)cc(-c2cccc(Cl)c2)[nH]c1=O,96.5%,27.1%,69%,90.5,82.1%,83.4%,83.7,82.7,90.2%,57.9%,44.9%,114%,43,71.6,74.7,68.7%,64.9,45.2%,72.3%,78.5%
COc1ccc(N2CCN(c3nc(-c4cc(OC)c(OC)c(OC)c4)nc4ccccc34)CC2)cc1,93.5%,79.1%,108%,71,92.6%,87.7%,95.2,96.9,102%,71.3%,61.8%,81.5%,84.5,93.5,96.1,41.3%,46.4,56%,79.3%,87.1%
O=[N+]([O-])c1ccc(N2c3ccncc3Sc3ccncc32)cc1,117%,83%,122%,77.1,83.6%,129%,103,99.3,113%,106%,96.5%,121%,98.9,107,93.4,88.1%,112,93.2%,81.7%,115%
Cn1c(I)c(C#C[Si](C)(C)C)c(=O)n(C(=O)c2ccccc2)c1=O,0.184% (active),-95.2% (active),-10.3% (active),64.2,-81.5% (active),-18% (active),87.9,69.4,-20.8% (active),-54.7% (active),6.55% (active),1.95% (active),52.2,95.8,24.8,-56.8% (active),55.1,69.9%,-90.4% (active),-65.6% (active)
Cc1ccc(-c2cc(-c3ccccc3C)[nH]c(=O)c2C#N)s1,104%,85.6%,111%,84.8,92%,95.8%,99.2,91.5,107%,109%,90.5%,122%,71.6,88.5,91.2,85.6%,89.8,75.5%,82.8%,110%
O=S(=O)(NCCCNc1cc(-c2c(-c3cccc(O)c3)nc3sccn23)ccn1)c1cccc(Cl)c1,55.9%,25.4%,48.2%,73.6,41.1%,44.3%,49.3,77.4,68.4%,41.7%,28.4%,50.2%,14.2,67.3,53.4,24.6%,31.1,40.3%,29.6%,60.7%
Cc1ccc(-n2nc3c(c(C#N)c2=O)CC(c2ccccc2Cl)C([N+](=O)[O-])=C3O)cc1 (stereo not given),107%,81.7%,101%,82.4,101%,90%,101,99.8,102%,99.6%,61.3%,118%,75.1,97.1,90,66.6%,75,84.3%,81.4%,106%
O=c1c2cc(F)ccc2sc2c(NCCCN3CCCC3)nc3ccccc3c12,60.1%,-29.7% (active),26.5%,21.1,22.7%,47.6%,55.1,65.3,54.2%,-64.2% (active),7.59% (active),5.1% (active),21.5,53.6,33.2,43.8%,58.8,-75.9% (active),-87.1% (active),-52.8% (active)
